According to PubChem BioAssay (NCATS):
Records with an inconclusive call do not appear. Entries that show only a call come without a potency. Values without a mark were called inactive. Activity calls are given as the source filed them. Calls come from the whole dose curve; as a rule, active = well fitted curve in the direction sought with a large enough effect; inconclusive = small, poorly fitted or top-dose-only effect, or another doubt; inactive = no such curve, though single readings can be large; an effect the other way counts as inactive or inconclusive.

How the values were obtained:
[1] = target: Cellular tumor antigen p53 (Homo sapiens) (UniProt P04637); experiment: Primary qHTS for small molecule compounds that upregulate eGFP-tagged delta133p53alpha (in N-terminal) cells. (AID 2060322); conditions: NCI-H358 eGFP-delta133p53alpha fluorescence, 24 h; activation: active compounds read high; note: nearly all actives have a fitted effect of over 75% in size; note: potency is the fitted concentration of half-maximal effect;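 for activation: cells pre-induced with doxycycline then dosed without doxycycline; series mostly up to about 56 µM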
Cellular tumor antigen p53 (Homo sapiens), sequence (P04637 whole entry, looked up): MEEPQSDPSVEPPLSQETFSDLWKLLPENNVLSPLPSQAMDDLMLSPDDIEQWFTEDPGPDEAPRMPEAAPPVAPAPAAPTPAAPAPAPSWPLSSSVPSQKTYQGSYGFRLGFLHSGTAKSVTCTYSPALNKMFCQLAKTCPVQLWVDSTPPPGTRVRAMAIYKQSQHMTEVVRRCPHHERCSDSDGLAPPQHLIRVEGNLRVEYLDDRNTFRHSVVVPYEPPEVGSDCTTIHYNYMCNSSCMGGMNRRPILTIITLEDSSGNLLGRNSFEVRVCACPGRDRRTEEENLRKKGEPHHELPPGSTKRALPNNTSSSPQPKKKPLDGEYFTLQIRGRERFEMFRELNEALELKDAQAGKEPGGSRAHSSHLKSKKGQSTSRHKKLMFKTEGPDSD
How it was run: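 NCI-H358 cells pre-induced 24 h with 10 ng/ml doxycycline for eGFP-delta133p53alpha, plated dox-free and exposed 24 h at 37C to titrated compounds. Fixed, Hoechst-stained; gated GFP peak intensity by laser scanning cytometry, normalized to DMSO (0%) and 57.5 uM 5-azacytidine (100%).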

[2] = target: Aldehyde dehydrogenase, mitochondrial (Homo sapiens) (UniProt P05091); experiment: qHTS for Inhibitors of the Aldehyde Dehydrogenase Family (ALDH2) Primary screen (AID 2061308); note: nearly all actives have a fitted effect of over 55% in size
[3] = target: Retinaldehyde dehydrogenase 3 (Homo sapiens) (UniProt P47895); experiment: qHTS for Inhibitors of the Aldehyde Dehydrogenase Family (ALDH1A3) Primary screen (AID 2061315)

| Structure (SMILES) | activation [1] | Potency [2] | Potency [3] | activity change, negative = inhibition [2] | activity change, negative = inhibition [3] | Potency [1] |
| --- | --- | --- | --- | --- | --- | --- |
| C=C(C(=O)O)[C@@H]1CC[C@@]2(C)CC[C@@H](O)C(=C)C2C1 (stereo partly specified) | 22.9% | inactive | inactive | – | – | – |
| CC1(C)CC[C@@]2(C(=O)O[C@@H]3O[C@H](CO)[C@@H](O)[C@H](O)[C@H]3O)C(C1)C1=CCC3[C@@]4(C)CC[C@@H](O[C@@H]5O[C@H](C(=O)O)[C@@H](O[C@@H]6OC[C@@H](O)[C@H](O)[C@H]6O)[C@H](O[C@@H]6OC[C@](O)(CO)[C@H]6O)[C@H]5O)C(C)(C)C4CC[C@@]3(C)[C@]1(C)C[C@H]2O (stereo partly specified) | -19.8% | inactive | inactive | – | – | – |
| CC/C=C\CC1C(CC(=O)O)CCC1OC1OC(CO)C(O)C(O)C1O (stereo unspecified) | 0% | inactive | inactive | – | – | – |
| COC1/C=C/C(C)(O)C(SCC(N)C(=O)O)CC(=O)OC(C)C(C)CC/C=C/1C (stereo unspecified) | 0.763% | inactive | inactive | – | – | – |
| CC1(C)CCC[C@@]2(C)C1[C@H](OC(=O)/C=C/C=C/C(=O)O)C=C1COC(=O)[C@@]12O (stereo partly specified) | -13% | inactive | inactive | – | – | – |
| CC(=O)NC(CCC(=O)O)C(=O)NCCc1ccc(O)cc1 (stereo unspecified) | -14.5% | inactive | inactive | – | – | – |
| COc1cc(NS(=O)(=O)c2ccc(N)cc2)nc(C)n1 | -15.9% | inactive | inactive | – | – | – |
| CC(=O)O[C@@H]1[C@H](O[C@@H]2O[C@H](CO)[C@@H](O)[C@H](O)[C@H]2O)[C@@H](O[C@@H]2O[C@@H](C)[C@H](O)[C@@H](O[C@@H]3O[C@H](CO)[C@@H](O)[C@H](O)[C@H]3O)[C@H]2O)[C@H](OC(=O)[C@]23CCC(C)(C)C[C@H]2C2=CCC4[C@@]5(C)C[C@H](O)[C@H](O[C@@H]6O[C@H](C(=O)O)[C@@H](O)[C@H](O)[C@H]6O)[C@@](C)(C(=O)O)C5CC[C@@]4(C)[C@]2(C)CC3)O[C@@H]1C (stereo partly specified) | 2.29% | – | – | 6.2% [at 11.2 µM] | -6.53% [at 11.2 µM] | – |
| CCc1c(-c2ccccc2)c(-c2ccccc2)nn1-c1ccccc1-c1cccc(OCC(=O)O)c1 | 13% | inactive | inactive | – | – | – |
| O=C1NC(Cc2ccc(O)cc2)C(=O)N2CCCC12 (stereo unspecified) | -19.8% | inactive | inactive | – | – | – |
| C[C@H](NC(c1cccc2[nH]c(=O)c(=O)[nH]c12)P(=O)(O)O)c1ccc(Br)cc1 (stereo partly specified) | -12.3% | inactive | inactive | – | – | – |
| Nc1nc2c(nc(Br)n2[C@@H]2O[C@@H]3COP(=O)(O)O[C@H]3[C@H]2O)c(=O)[nH]1 | -14.3% | inactive | inactive | – | – | – |
| COc1cc(C)c(C(=O)O[C@H]2[C@@H](O)[C@H](n3ccc(=O)[nH]c3=O)O[C@@H]2CO)c(OC)c1 | -3.05% | inactive | inactive | – | – | – |
| CC(C)C[C@@H]1NC(=O)[C@@H]2C[C@@]34C[C@@H]5[C@@]6(C)CCCC(C)(C)C6CC[C@@]5(C)N(c5ccccc53)[C@H]4N2C1=O (stereo partly specified) | 3.82% | inactive | inactive | – | – | – |
| CC[C@H]1OC(=O)[C@H](C)C(=O)[C@H](C)[C@@H](OC2O[C@H](C)C[C@H](N(C)C)[C@H]2O)[C@@H](C)C[C@@H](C)C(=O)/C=C/[C@]1(C)O (stereo partly specified) | -4.58% | inactive | inactive | – | – | – |
| C=C(CO[C@@H]1O[C@H](CO[C@@H]2OC[C@](O)(CO)[C@H]2O)[C@@H](O)[C@H](O)[C@H]1O)C1Cc2cc(C(C)=O)ccc2O1 (stereo partly specified) | -12.2% | inactive | inactive | – | – | – |
| CC(O)C1NC(=O)C2CCCN2C1=O (stereo unspecified) | -25.2% | inactive | inactive | – | – | – |
| O=C(Cc1ccc(Cl)cc1)Nc1cnccc1C(=O)O | -12.3% | inactive | inactive | – | – | – |
| Cc1ccccc1CN1C2=NCCN2C(=O)C2=C1CCN(Cc1ccccc1)C2 | 29% | inactive | inactive | – | – | – |
| CC1CC2OC3(OC2C(C)(C)O)C1C1(C)CCC24CC25CCC(O[C@@H]2OC[C@@H](O)[C@H](O)[C@H]2O)C(C)(C)C5CC=C4C1(C)C3O (stereo partly specified) | -18.8% | inactive | inactive | – | – | – |
| CC[C@H](C)/C=C(C)/C=C/C1=CC2=C(Cl)C(=O)[C@](C)(O)[C@H](OC(C)=O)[C@H]2CO1 | – | inactive | inactive | – | – | 14.8 µM (active) |
| CN(C)CC1CCn2c(c(C3=C(c4cn(C)c5ccccc45)C(=O)NC3=O)c3ccccc32)C1 (stereo unspecified) | – | inactive | inactive | – | – | 34.3 µM (active) |
